From PubChem BioAssay AID1159580 (chemical genetic matrix, 2015)
Among all 5,500 compounds or so, about 2,000 (36%) were called active. Roughly 18% stayed inconclusive and do not appear here. Rule as the data show it: active = normalized growth mostly below about 0.91 (no sharp cut-off); inconclusive = no clear call, values can overlap the other calls; inactive = mostly above about 0.92. Some of the results follow.

Test: chemical genetic growth profiling, strain panel (AID 1159580);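 also: tested at 20 µM; growth read once vehicle control cultures reached saturation at 30 °C; 1 = growth at the plate median or of vehicle wells; lower values mean less growth of the strain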
Conditions: S. cerevisiae deletion strains, growth OD

Measured: normalized growth

CCn1cnc2c(Nc3cccc(Cl)c3)nc(N[C@@H]3CCCC[C@@H]3N)nc21
inactive: locus YAL013W, strain DEP1, hits give low values 0.985 | locus YAL040C, strain CLN3, hits give low values 1.02 | locus YCL061C, strain MRC1 (second series), hits give low values 0.998 | locus YDR363W, strain ESC2, hits give low values 0.993 | locus YER002W, strain NOP16, hits give low values 1.03 | locus YGR078C, strain PAC10, hits give low values 1.01 | locus YGR229C, strain SMI1, hits give low values 0.993 | locus YMR263W, strain SAP30, hits give low values 1 | locus YNL175C, strain NOP13, hits give low values 1.08 | locus YNL224C, strain SQS1, hits give low values 1.04 | locus YOR083W, strain WHI5 (second series), hits give low values 0.991 | locus YPL241C, strain CIN2, hits give low values 1.01
